Assay outcomes (PubChem BioAssay)
In the library only some 2.4% were active in any assay of this set; here they are far more common.
Wnt act – Wnt/beta-catenin pathway activators, primary screen, cell-based, plate reader, single point. Wnt/beta-catenin reporter cell assay, activator. 300,000 tested, 1.2% active. AID 743398, 2014. activation, % at 9.35 µM; in the data active = activation above about 30%, passing the limit was not always enough; inconclusive = no clear call, values can overlap the other calls;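 also: 0% = neutral control wells and 100% = positive control wells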
INS-1E GSIS act – GLuc luminescence reporter in INS-1E cells, primary screen for activators of glucose-dependent secretion of insulin. AID 743287, 2014. activation, % at 16.6 µM. INS-1E GLuc reporter insulin secretion, 2-3 h. 370,000 tested, 0.61% active;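 active = lowest replicate activation of at least 40%, so every replicate reaches that level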;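 also: 0% = median of neutral control wells and 100% = median of IBMX positive control wells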
Dyrk1A ADPGlo – rat Dyrk1A kinase inhibitors, primary screen, biochemical, single point, plate reader | Dual specificity tyrosine-phosphorylation-regulated kinase 1A (Rattus norvegicus), Q63470 | AID 504441, 2011 | 310,000 tested, 0.43% active | inhibition, % at 12.5 µM | ADP-Glo luminescence, NFATc1 peptide;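 also: plate controls were vehicle with enzyme for no effect and no enzyme for full effect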
NSD2 inh – NSD2 histone methyltransferase inhibitors, primary screen, biochemical, AlphaScreen, single concentration, set 2 | Histone-lysine N-methyltransferase NSD2 (Homo sapiens), O96028 | NSD2 peptide methylation, 120 min | inhibition, % at 12.5 µM | 310,000 tested, 0.54% active
miR-122 sensor – miR-122 Renilla sensor signal increase in Huh7, primary screen, miR-122 inhibitor project, cell-based, single point, plate reader; Huh7 miR-122 Renilla luciferase sensor, 48 h; neutral wells = 0, positive control = 100; activation (reporter increase), % at 12.5 µM; 340,000 tested, 0.3% active;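 active = mean replicate activation score at least 90 and every replicate individually at or above 90; inconclusive = only one of the two criteria met; inactive = neither criterion met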;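 also: higher luciferase means less miR-122 activity so hits act as miR-122 inhibitors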
MITF act – activators of MITF-driven TRPM1 promoter reporter, primary screen, cell-based, SK-MEL-5, luciferase, single point; activation, % at 12.5 µM; 300,000 tested, 0.75% active; SK-MEL-5 TRPM1-promoter luciferase, 24 h; % of positive control, neutral wells = 0;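 active = mean activation of at least 80% with every replicate also reaching 80%; inconclusive = mean reaches 80% but some replicate falls short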;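 also: 0% = neutral control wells and 100% = parthenolide positive control wells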
An asterisk follows results filed as active; ? = inconclusive; . = no result shown; [ ] = remark or other dose. Rule as the data show it, unless noted: active = inhibition above about 50%; inactive = the rest.

SMILES	Wnt act	INS-1E GSIS act	Dyrk1A ADPGlo	NSD2 inh	miR-122 sensor	MITF act
CC1CCCN(c2nc3ccsc3c(=O)s2)C1 (centres undefined)	52.5*	.	25.6	-10.9	3.6	72.9
Fc1cccc(Cl)c1-c1nnc2ccc3ccccc3n12	19.9	5.5	.	3.1	.	-9.3
COc1ccc(/C=N/n2cnnc2SCCO)cc1OC	.	.	6.1	2.4	-2.6	-0.5
COc1cc(/C=N/Nc2ccc(Cl)c(C(=O)O)c2)ccc1OC(=O)c1ccco1	-1.0	1.1	-5.9	4.6	-1.8	-28.0
Cc1ccc(-c2nc3[nH]c(=O)cc(NC(=O)C(C)C)n3n2)cc1	6.6	8.2	-6.9	.	-12.6	-2.9
O=C(CCl)N=c1sccn1Cc1ccccc1Cl	5.8	60.7*	-4.1	6.0	.	-23.7
COc1ccc(Br)cc1Cn1nnc(C(=O)Nc2ccc3c(c2)OCCO3)c1N	-1.6	.	-0.6	2.8	.	-1.0
O=S(=O)(c1ccc(Cl)nc1)N1CCc2ccccc21	17.5	54.0*	-16.3	-6.8	0.0	7.9
CCc1ccc(CN(C(=O)c2ccco2)C2CCS(=O)(=O)C2)cc1 (centres undefined)	-0.3	-17.0	-0.7	-6.9	-6.1	7.2
c1ccc(-c2nnc(-c3ccccn3)nn2)nc1	35.9*	4.3	-0.9	1.4	7.9	35.8
CC(=O)NC[C@@H]1[C@H](c2ccc(-c3ccccc3)cc2)[C@@H](CO)N1C(=O)C1CC1	.	4.2	.	.	-12.1[16.7 µM]	.
CC(C)C#Cc1ccc2c(c1)O[C@@H](CN(C)Cc1cccnc1)[C@@H](C)CN([C@H](C)CO)S2(=O)=O	.	-25.0	.	.	0.9[16.7 µM]	.
C[C@H]1CN([C@@H](C)CO)C(=O)c2cccc(NC(=O)CCCCCC(=O)Nc3ccccc3N)c2O[C@@H]1CN(C)Cc1ccc(Oc2ccccc2)cc1	.	-49.9	.	.	.	.
O=S(=O)(Nc1ccc2c3c(cccc13)CC2)c1ccccc1	-1.6	.	.	-1.9	1.7	.
CN(C(=O)CN1CCN(c2cnn(-c3ccccc3)c(=O)c2Cl)CC1)C1CCS(=O)(=O)C1 (centres undefined)	43.9*	16.8	.	0.0	-2.6	0.8
Cc1nn(-c2ccccc2)c(C)c1C(=O)OCC(=O)Nc1ccccc1C(F)(F)F	12.8	17.3	.	.	.	28.3
Cc1ccc2occ(C(c3nnnn3Cc3ccccc3)N3CCOCC3)c(=O)c2c1 (centres undefined)	.	.	-7.1	66.7*	-0.5	-7.0
O=C(Nc1nnc(C2CC2)s1)c1ccc(Cl)nc1	33.8*	6.3	.	-0.2	.	46.0
CNc1nc(N)c([N+](=O)[O-])c(NCc2ccccc2)n1	-1.0	7.8	0.2	-1.7	-2.8	17.2
COc1ccc(S(=O)(=O)N(C)c2ccc(C(=O)NCC3CCCO3)cc2)cc1OC (centres undefined)	-1.7	47.9*	6.6	-2.5	-3.7	6.4
CNC[C@H]1OCCCC[C@@H](C)Oc2ccc(NS(C)(=O)=O)cc2C(=O)N([C@@H](C)CO)C[C@@H]1C	.	24.9	.	.	7.1[16.7 µM]	.
O=C(O)c1ccc(S(=O)(=O)/N=C2\C=C(Nc3ccccc3F)C(=O)c3ccccc32)cc1	-1.6	-17.7	56.7*	119.8*	-0.7	-47.6
CO[C@@H]1CN(C)C(=O)c2ccc(NS(=O)(=O)c3ccc(Cl)cc3)cc2OC[C@H](C)N(C)C[C@H]1C	.	3.8	.	.	21.9[16.7 µM]	.
O=c1cc(-c2ccc3c(c2)OCCO3)oc2ccc(Cl)cc12	47.2*	3.0	-5.7	-1.9	.	4.8
Fc1ccccc1-c1nnc2ccc3ccccc3n12	-0.5	53.2*	5.2	-0.9	1.6	-11.6
SMILES	Wnt act	INS-1E GSIS act	Dyrk1A ADPGlo	NSD2 inh	miR-122 sensor	MITF act
COc1ccc(C(=O)Nc2ccc3c(c2)OC[C@H](C)N(C)C[C@H](C)[C@@H](OC)CN(C)C3=O)cc1	.	-14.8	.	.	.	.
Cc1cccc(C(=O)NNC(=O)Nc2ccccc2)c1	.	-7.9	2.5	-1.6	16.4	-17.5
CCOC(=O)c1cnc2c(-c3ccccc3)cnn2c1N	38.4*	.	0.7	.	-0.3	59.3
CCOc1cccc(C(=O)Nc2ccc3ccccc3c2)c1	35.7*	-0.6	0.7	31.5	.	.
C[C@@H]1CN([C@H](C)CO)C(=O)c2cc(C3=CCCC3)cnc2O[C@@H]1CN(C)C(=O)CN1CCOCC1	.	9.4	.	.	-4.8[16.7 µM]	.
O=C(COC(=O)[C@@H]1CCCN1S(=O)(=O)c1ccc(Cl)cc1)NCC(F)(F)F	.	-4.1	0.2	-0.6	.	1.9
